Potency and outcome data for 32 molecules are collected here from PubChem BioAssay (Tox21).

Assay [1] in a line: qHTS assay to identify small molecule antagonists of the sonic hedgehog signaling (Shh) pathway (AID 1259369). Also: nearly all actives have a fitted effect of over 45% in size. Also: potency is read from the fitted curve at half-maximal effect. The method in brief:
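Read-out is luminescence from a firefly luciferase gene controlled by the Gli1 response element, in 3T3Gli1-Luc cells pre-incubated 4hr then exposed to compounds and conditioned medium for 24hr.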

The target of assay [2] is Estrogen receptor beta (Homo sapiens) (UniProt Q92731). The assay is described as follows: qHTS assay to identify small molecule agonists of the estrogen receptor beta (ER-beta) signaling pathway (AID 1259377; active = well fitted activation curve with a large enough effect in the signal ratio in the repeat runs, not every such curve was filed as active; the % refers to the signal ratio). An outline of the steps: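 Read-out: beta-lactamase FRET fluorescence. Cell line: ER-beta-UAS-bla HEK293T in 2% charcoal-stripped FBS. Exposure: 16 hr at 37C. Substrate step: 2 h at room temperature.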

Assay [3] has the same target. Kind of assay: qHTS assay to identify small molecule antagonists of the estrogen receptor beta (ER-beta) signaling pathway (AID 1259378; active = well fitted inhibition curve with a large enough effect in the signal ratio in the repeat runs, not every such curve was filed as active; the % refers to the signal ratio). The method in brief: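 Antagonist mode: compounds added to beta-lactamase reporter HEK293T ER-beta-UAS cells stimulated with E2 (1nM final), 16 hr at 37C. LiveBLAzer B/G FRET substrate, 2 hours room temperature, fluorescence read-out.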

Assay [4] can be described thus: qHTS assay to identify small molecule agonists of the androgen receptor (AR) signaling pathway in the presence of an antagonist - cell viability counter screen (AID 1259379; active = well fitted curve in the direction sought with a large enough effect in the repeat runs; an effect the other way counts as inactive or inconclusive; also: nearly all actives have a fitted effect of over 25% in size; also: potency is read from the fitted curve at half-maximal effect). The method in brief:
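Each compound was tested at 15 concentrations on MDA-kb2 cells in the presence of 3.0uM nilutamide. Viability was measured by CellTiter-Fluor fluorescence after a 16 hr incubation at 37C in a CO2-free atmosphere.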

The nature of assay [5]: qHTS assay to identify small molecule agonists or antagonists of the thyroid stimulating hormone receptor (TSHR) signaling pathway - wild type cell line counter screen (AID 1259384). An outline of the steps: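 Counter screen in untransfected Hek293: compounds (15-point titration, triplicate) plus phosphodiesterase inhibitor Ro20-1724 added after 18 h plating; 30 min RT. Intracellular cAMP via competitive d2/cryptate immunoassay, 1 h incubation.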

Assay [6] is described as follows: qHTS assay to identify small molecule agonists of the estrogen receptor beta (ER-beta) signaling pathway - cell viability counter screen (AID 1259380; active = well fitted curve in the direction sought with a large enough effect in the repeat runs; an effect the other way counts as inactive or inconclusive; also: nearly all actives have a fitted effect of over 30% in size; also: potency is read from the fitted curve at half-maximal effect). An outline of the steps: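 Compounds dissolved in DMSO were pin-transferred onto ER-beta-UAS-bla HEK293T cells that had settled 6 hr, and exposure ran 16 hr at 37C. Following the reporter read, CellTiter-Glo luminescence after 30 min at room temperature indicated cytotoxicity.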

Assay [7] concerns the target Estrogen receptor (Homo sapiens) (UniProt P03372). Kind of assay: qHTS assay to identify small molecule agonists of the estrogen receptor alpha (ER-alpha) signaling pathway in the presence of an antagonist (AID 1259383). Also: nearly all actives have a fitted effect of over 15% in size. Also: potency is read from the fitted curve at half-maximal effect. As to activation: top concentration of the series differs between compounds. The method in brief: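 Luminescent ERE-luciferase reporter, VM7Luc4E2 cells (endogenous ER-alpha); 10.0nM ICI-182,780 final; 15-point compound titration; 22hr at 37C; ONE-Glo, 30min RT.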

Assay [8] deals with Androgen receptor (Homo sapiens) (UniProt P10275). Kind of assay: qHTS assay to identify small molecule agonists of the androgen receptor (AR) signaling pathway in the presence of an antagonist (AID 1259381). Also: nearly all actives have a fitted effect of over 15% in size. An outline of the steps:
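Plated MDA-kb2 cells (3,000/well) were pre-incubated 5hr, given nilutamide (3.0uM final) or buffer, then dosed with compounds in DMSO at 15 concentrations. Luciferase activity was quantified by luminescence after 16hr at 37C.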

Assay [9] is described as follows: qHTS assay to identify small molecule antagonists of the estrogen receptor beta (ER-beta) signaling pathway - cell viability counter screen (AID 1259382; active = well fitted curve in the direction sought with a large enough effect in the repeat runs; an effect the other way counts as inactive or inconclusive;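 also: HEK293T cells carrying ER-beta-UAS-bla reporter stimulated with estradiol; series mostly up to about 92 µM; nearly all actives have a fitted effect of over 55% in size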). An outline of the steps:
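CellTiter-Glo ATP luminescence measured after the LiveBLAzer read in the same wells; ER-beta-UAS-bla HEK293T cells, 16 hr compound treatment with 1nM 17-beta-estradiol agonist at 37C, 5% CO2.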

Assay [10] has as its target Thyrotropin receptor (Homo sapiens) (UniProt P16473). The assay is described as follows: qHTS assay to identify small molecule antagonists of the thyroid stimulating hormone receptor (TSHR) signaling pathway (AID 1259385). Also: nearly all actives have a fitted effect of over 20% in size. An outline of the steps:
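Antagonist mode: compound-treated TSHR-expressing HEK293 cells were stimulated with 1.5 ng/mL TSH (final) in presence of Ro20-1724 for 30 min at RT. HTRF cAMP detection after 1 h; each compound tested at 15 concentrations, triplicate.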

The structures appear in SMILES notation. “And” between values parts separate entries of the source, which are not always exact repeats. Equal values may be shown once. Records with an inconclusive call do not appear. Some compounds were tested as several samples or in several runs, with calls that do not always agree. The source made the active and inactive calls. Unless noted, calls follow the shape of the full dose curve.

Thyrotropin receptor (Homo sapiens), sequence (P16473 whole entry, looked up): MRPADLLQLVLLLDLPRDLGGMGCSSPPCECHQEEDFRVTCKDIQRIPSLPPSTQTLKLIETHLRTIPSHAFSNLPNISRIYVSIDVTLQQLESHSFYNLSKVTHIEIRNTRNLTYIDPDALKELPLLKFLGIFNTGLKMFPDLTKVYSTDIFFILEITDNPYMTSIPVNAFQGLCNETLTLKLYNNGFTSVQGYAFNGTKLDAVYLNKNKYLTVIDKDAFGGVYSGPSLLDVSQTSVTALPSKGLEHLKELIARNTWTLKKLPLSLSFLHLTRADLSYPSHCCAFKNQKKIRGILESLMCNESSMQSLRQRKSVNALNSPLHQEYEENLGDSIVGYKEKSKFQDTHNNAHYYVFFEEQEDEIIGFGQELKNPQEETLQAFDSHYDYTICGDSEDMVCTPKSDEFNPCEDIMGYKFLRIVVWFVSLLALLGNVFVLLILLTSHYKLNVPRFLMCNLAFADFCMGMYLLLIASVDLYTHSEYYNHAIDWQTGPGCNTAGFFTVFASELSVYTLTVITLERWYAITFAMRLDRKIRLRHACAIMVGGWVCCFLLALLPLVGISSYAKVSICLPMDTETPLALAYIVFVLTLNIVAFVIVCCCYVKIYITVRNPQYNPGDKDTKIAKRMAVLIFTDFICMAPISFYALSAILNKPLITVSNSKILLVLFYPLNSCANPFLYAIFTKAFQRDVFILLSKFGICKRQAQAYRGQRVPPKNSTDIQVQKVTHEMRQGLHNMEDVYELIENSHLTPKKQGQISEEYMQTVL
Estrogen receptor beta (Homo sapiens), sequence (Q92731 whole entry, looked up): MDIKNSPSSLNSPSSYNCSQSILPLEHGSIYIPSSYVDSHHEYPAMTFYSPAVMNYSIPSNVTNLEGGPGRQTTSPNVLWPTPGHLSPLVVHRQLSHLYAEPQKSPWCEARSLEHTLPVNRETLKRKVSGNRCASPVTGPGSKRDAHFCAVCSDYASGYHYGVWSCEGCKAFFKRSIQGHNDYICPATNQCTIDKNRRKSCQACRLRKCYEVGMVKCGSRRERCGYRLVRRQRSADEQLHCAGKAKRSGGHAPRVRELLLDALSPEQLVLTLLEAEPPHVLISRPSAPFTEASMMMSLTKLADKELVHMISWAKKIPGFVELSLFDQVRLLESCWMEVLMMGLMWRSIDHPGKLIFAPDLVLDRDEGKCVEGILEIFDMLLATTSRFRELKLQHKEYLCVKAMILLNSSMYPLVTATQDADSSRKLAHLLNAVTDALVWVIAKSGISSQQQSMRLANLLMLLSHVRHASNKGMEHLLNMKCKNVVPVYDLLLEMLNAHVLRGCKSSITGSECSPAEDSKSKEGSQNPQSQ
Androgen receptor (Homo sapiens), sequence (P10275 whole entry, looked up): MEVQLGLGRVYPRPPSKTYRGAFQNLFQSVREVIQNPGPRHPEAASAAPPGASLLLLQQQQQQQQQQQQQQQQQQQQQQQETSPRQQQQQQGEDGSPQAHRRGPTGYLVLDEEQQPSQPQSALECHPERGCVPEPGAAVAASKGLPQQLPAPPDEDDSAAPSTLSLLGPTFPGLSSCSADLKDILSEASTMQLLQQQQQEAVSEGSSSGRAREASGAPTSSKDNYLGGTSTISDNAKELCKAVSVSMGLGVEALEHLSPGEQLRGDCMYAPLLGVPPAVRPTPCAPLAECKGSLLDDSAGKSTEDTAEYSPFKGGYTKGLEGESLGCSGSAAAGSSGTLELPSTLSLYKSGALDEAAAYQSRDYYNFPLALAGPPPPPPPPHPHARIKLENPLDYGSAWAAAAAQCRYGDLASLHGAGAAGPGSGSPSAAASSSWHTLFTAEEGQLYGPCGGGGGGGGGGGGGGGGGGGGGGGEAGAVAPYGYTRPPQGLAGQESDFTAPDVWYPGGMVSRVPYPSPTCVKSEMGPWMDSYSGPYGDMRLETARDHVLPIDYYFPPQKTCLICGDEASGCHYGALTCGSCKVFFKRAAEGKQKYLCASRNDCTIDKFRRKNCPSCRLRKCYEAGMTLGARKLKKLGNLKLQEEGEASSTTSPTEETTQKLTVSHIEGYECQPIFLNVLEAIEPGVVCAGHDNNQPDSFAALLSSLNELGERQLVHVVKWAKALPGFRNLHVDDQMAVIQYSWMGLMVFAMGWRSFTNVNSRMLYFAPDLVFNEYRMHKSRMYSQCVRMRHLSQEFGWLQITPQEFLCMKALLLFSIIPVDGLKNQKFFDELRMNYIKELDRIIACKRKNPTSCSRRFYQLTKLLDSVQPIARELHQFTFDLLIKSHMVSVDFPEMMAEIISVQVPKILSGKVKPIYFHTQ
Estrogen receptor (Homo sapiens), sequence (P03372 whole entry, looked up): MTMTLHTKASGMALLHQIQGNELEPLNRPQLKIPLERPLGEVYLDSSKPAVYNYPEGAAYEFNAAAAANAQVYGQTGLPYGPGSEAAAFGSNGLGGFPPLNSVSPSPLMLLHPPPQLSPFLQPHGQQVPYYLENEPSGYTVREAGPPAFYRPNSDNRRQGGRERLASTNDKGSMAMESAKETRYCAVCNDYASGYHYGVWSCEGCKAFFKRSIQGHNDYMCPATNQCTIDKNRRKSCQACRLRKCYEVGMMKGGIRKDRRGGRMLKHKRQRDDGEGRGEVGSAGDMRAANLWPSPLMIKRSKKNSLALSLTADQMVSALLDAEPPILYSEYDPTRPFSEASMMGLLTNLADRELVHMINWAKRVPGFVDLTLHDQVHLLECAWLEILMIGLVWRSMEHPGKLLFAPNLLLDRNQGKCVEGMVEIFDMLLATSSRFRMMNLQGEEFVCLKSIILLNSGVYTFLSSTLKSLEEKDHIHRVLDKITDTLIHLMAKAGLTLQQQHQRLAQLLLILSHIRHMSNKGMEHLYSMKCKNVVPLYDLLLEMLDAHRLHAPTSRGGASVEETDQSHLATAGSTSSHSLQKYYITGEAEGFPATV

For the molecule `C=C1CC[C@@]2(O)[C@H]3Cc4ccc(O)c5c4[C@@]2(CCN3CC2CC2)[C@H]1O5`, the Potency result in assay [1], in assay [2] and in assay [4] was “inactive” each time. The molecule was classed as inactive in assay [3] and in assay [5].

For `COc1ccc(CN2CCNCC2)c(OC)c1OC`, the Potency entry in assay [1], in [2], in [4], in assay [6] and in [7] was “inactive” in each case. The call in [3] was inactive.

`Cn1c(CCCC(=O)O)nc2cc(N(CCCl)CCCl)ccc21`: the Potency result in [1], in assay [2], in assay [4], in assay [6] and in [7] was “inactive” throughout. Also, the call in assay [3] and in [5] was inactive.

Take `CC(C)(N)Cc1ccccc1Cl`: the Potency result in assay [1], in assay [2], in assay [4], in assay [8], in assay [9] and in assay [7] was “inactive” throughout. Also, the molecule was called inactive in assay [3], in assay [5] and in assay [10].

With `NC(=O)CS(=O)C(c1ccccc1)c1ccccc1` (configuration not stated), the Potency entry in assay [1], in [2], in [4], in assay [9] and in [7] was “inactive” in each case. Also, the result in [3] and in assay [10] was inactive.

With `O=C1CCCCC1Cl` (configuration not stated), the Potency entry in [1], in [2], in [4], in assay [6] and in assay [9] was “inactive” throughout. Moreover, the result in assay [3], in [5] and in assay [10] was inactive.

For the molecule `BrCCc1ccccc1`, the Potency result in assay [1], in assay [2], in [4] and in [6] was “inactive” each time. Further, the result in [3] and in assay [5] was inactive.

`CCCCCCC1CCOC1=O` (configuration not stated): the Potency result in [1], in [2], in [4], in assay [6] and in assay [9] was “inactive” throughout. Further, the molecule was called inactive in assay [3] and in assay [5].

Regarding `ClCCCCCCCl`, the Potency entry in assay [1], in [2], in [4], in [6] and in assay [9] was “inactive” in each case. Moreover, the result in [3] and in assay [5] was inactive.

Consider `O=C(O)C(Cl)Br` (configuration not stated), for which the Potency result in assay [1], in assay [2], in assay [4] and in assay [9] was “inactive” in each case. For the same molecule, the molecule was called inactive in [3] and in [5].

As to `CCCN1CCC[C@@H]2Cc3[nH]ncc3C[C@H]21`, the Potency result in assay [1], in [2], in assay [4], in assay [6] and in assay [7] was “inactive” each time. Also, the outcome in assay [3], in [5] and in [10] was inactive.

`CC(=NC#N)N(C)Cc1ccc(Cl)nc1`: the Potency entry in assay [1], in assay [2], in [4], in assay [6] and in assay [9] was “inactive” each time. Also, the outcome in assay [3] and in assay [10] was inactive.

As to `CCOC(=O)c1ncn2c1CN(C)C(=O)c1c(I)cccc1-2`, the Potency result in assay [1], in assay [2], in assay [4], in assay [6] and in assay [7] was “inactive” in each case. Further, the call in assay [3] and in assay [10] was inactive.

Take `C/C(=N\NC(=O)Nc1cc(F)cc(F)c1)c1ncccc1C(=O)O`: the Potency result in assay [1], in [2], in assay [4], in assay [6] and in [7] was “inactive” in each case. The molecule was classed as inactive in assay [3] and in assay [10].

With `CC(C)(C)C(=O)C(Cl)Cl`, the Potency result in [1], in [2], in assay [4], in assay [6] and in assay [9] was “inactive” in each case. Also, the molecule was called inactive in assay [3], in assay [5] and in [10].

`CCc1cc(OC)c(C[C@H](C)N)cc1OC`: the Potency result in [1] and in assay [2] was “inactive” throughout. Moreover, the call in [3], in [5] and in assay [10] was inactive. Besides, in assay [6], the Potency was 71.5 µM (active).

Turning to `C[C@H](N)C(=O)c1ccccc1`, the Potency entry in assay [1], in [2], in assay [4], in [6], in assay [8] and in assay [7] was “inactive” throughout. Further, the molecule was classed as inactive in assay [5] and in assay [10].

In the case of `O=S1(=O)OCCO1`, the Potency result in assay [1], in [4], in [6], in [8] and in assay [9] was “inactive” throughout. Besides, the molecule was classed as inactive in assay [5] and in assay [10].

Consider `CCOC(=O)C(SP(=S)(OC)OC)c1ccccc1` (configuration not stated), for which the Potency result in assay [1], in assay [2], in assay [4], in assay [6] and in assay [9] was “inactive” throughout. Also, the call in [5] and in assay [10] was inactive.

For `C[C@H]1CCCC(=O)CCC/C=C/c2cc(O)cc(O)c2C(=O)O1`, the Potency was 14.8 µM (active) and inactive in [1]; 46.8 µM (active) and inactive in [4]; 41.7 nM (active) and 56.3 nM (active) in [7]. Also, the Potency result in [6] and in assay [8] was “inactive” in each case.

Consider `Clc1ccc(C(Cl)(Cl)Cl)cn1`, for which the Potency entry in assay [1], in [4], in assay [6], in [8], in assay [9] and in assay [7] was “inactive” throughout. In addition, in [5], the call was inactive.

For the molecule `N#CC(Br)(Br)C(N)=O`, the Potency result in assay [1], in assay [4] and in assay [6] was “inactive” in each case.

For the molecule `CC(C)NCC(O)c1ccc([N+](=O)[O-])cc1` (configuration not stated), the Potency result in assay [1], in assay [2], in assay [4], in [6] and in [9] was “inactive” each time. Besides, the molecule was called inactive in [5] and in assay [10].

Regarding `CCC1(CC)C(=O)C=CNC1=O`, the Potency result in [1], in assay [2], in assay [4], in assay [6], in assay [9] and in assay [7] was “inactive” in each case. Further, the molecule was called inactive in assay [10].

For the molecule `CNC(=O)Oc1ccccc1C(C)C`, the Potency entry in assay [1], in [4], in assay [6], in [8], in [9] and in assay [7] was “inactive” each time. In addition, the molecule was called inactive in [5] and in assay [10].

On to `COc1cc(CCN)cc(OC)c1OC`, for which the Potency result in [1], in assay [2], in assay [4], in [6], in [9] and in [7] was “inactive” each time. For the same molecule, the call in [5] and in assay [10] was inactive.

Take `O=c1[nH]c2ccccc2n1C1CCNCC1`: the Potency entry in assay [1], in assay [4], in assay [6], in assay [8], in assay [9] and in assay [7] was “inactive” throughout. The outcome in assay [5] and in assay [10] was inactive.

Regarding `O=C(O)CBr`, the Potency result in assay [1], in [2], in [4], in assay [6] and in assay [9] was “inactive” each time. Also, the result in assay [5] and in assay [10] was inactive.

`ClCOCCl`: the Potency result in assay [1], in assay [4], in [6], in [9] and in assay [7] was “inactive” each time. Also, the outcome in assay [3], in [5] and in assay [10] was inactive.

Consider `O=C(Cl)/C=C/C(=O)Cl`, for which the Potency result in [1], in assay [2], in [4], in [6], in assay [8] and in assay [9] was “inactive” in each case. Moreover, the Potency result in [7] is “inactive”.

Consider `CCCOc1nn(C(=O)NS(=O)(=O)c2ccccc2C(=O)OC)c(=O)n1C`, for which the Potency result in assay [1], in [4], in [6], in assay [8] and in [9] was “inactive” each time. Moreover, the molecule was called inactive in assay [5] and in [10].

Turning to `CN(C)CCN(C)C`, the Potency entry in [1], in assay [4], in assay [6], in [9] and in assay [7] was “inactive” each time. Besides, the result in assay [3] and in [10] was inactive.
